Assay results taken from PubChem BioAssay AID1159580 (chemical genetic matrix, 2015).
Several values for one entry are separate records, joined by “and”; a condition that tells them apart may be missing. Equal entries are not always repeated. In all, about 5,500 compounds went through this assay and about 2,000 (36%) were called active. Not shown: some 18% with an inconclusive outcome. Cut-off read from the data, not from the text of the source: active = normalized growth mostly below about 0.91 (no sharp cut-off); inconclusive = no clear call, values can overlap the other calls; inactive = mostly above about 0.92. The list shows a part of the results.

Assay: chemical genetic growth profiling, strain panel (AID 1159580);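 note: tested at 20 µM; growth read once vehicle control cultures reached saturation at 30 °C; 1 = growth at the plate median or of vehicle wells; lower values mean less growth of the strain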
Details: S. cerevisiae deletion strains, growth OD
[1] = locus YAL013W, strain DEP1, stronger effect = lower value
[2] = locus YBR229C, strain ROT2, stronger effect = lower value
[3] = locus YDL101C, strain DUN1, stronger effect = lower value
[4] = locus YDR150W, strain NUM1, stronger effect = lower value
[5] = locus YEL061C, strain CIN8, stronger effect = lower value
[6] = locus YGR078C, strain PAC10, stronger effect = lower value
[7] = locus YHR030C, strain SLT2, stronger effect = lower value
[8] = locus YHR087W, strain rtc3, stronger effect = lower value
[9] = locus YJR043C, strain POL32, stronger effect = lower value
[10] = locus YJR075W, strain HOC1, stronger effect = lower value
[11] = locus YLR039C, strain RIC1, stronger effect = lower value
[12] = locus YLR058C, strain SHM2 (second series), stronger effect = lower value
[13] = locus YLR085C, strain ARP6, stronger effect = lower value
[14] = locus YLR262C, strain YPT6, stronger effect = lower value
[15] = locus YML094W, strain GIM5, stronger effect = lower value
[16] = locus YMR219W, strain ESC1, stronger effect = lower value
[17] = locus YMR263W, strain SAP30, stronger effect = lower value
[18] = locus YNL153C, strain GIM3, stronger effect = lower value
[19] = locus YNL298W, strain CLA4 (second series), stronger effect = lower value
[20] = locus YNL322C, strain KRE1, stronger effect = lower value
[21] = locus YNR030W, strain Alg12, stronger effect = lower value
[22] = locus YOL006C, strain TOP1, stronger effect = lower value
[23] = locus YPL055C, strain LGE1, stronger effect = lower value
[24] = locus YPL241C, strain CIN2, stronger effect = lower value
[25] = locus YPR135W, strain CTF4, stronger effect = lower value
[26] = locus YHR079C, strain IRE1, stronger effect = lower value
[27] = locus YJL095W, strain BCK1, stronger effect = lower value
[28] = locus YJR066W, strain TOR1, stronger effect = lower value
[29] = locus YLR113W, strain HOG1, stronger effect = lower value
[30] = locus YNL183C, strain NPR1, stronger effect = lower value
[31] = locus YOR231W, strain MKK1, stronger effect = lower value
[32] = locus YPL256C, strain CLN2, stronger effect = lower value

Measured: normalized growth

CC1CN=C(NC2CCCCC2)S1 (stereo not given)
inactive: [1] 0.987 | [2] 1 | [3] 0.977 | locus YDL134C, strain PPH21, stronger effect = lower value 1.01 | [4] 0.947 | [5] 1.01 | [6] 0.998 | [7] 0.997 | [8] 1.02 | locus YJL187C, strain SWE1, stronger effect = lower value 1.01 | [9] 0.982 | [10] 0.998 | [11] 1.05 | [12] 0.988 | [13] 1.02 | [14] 1.04 | [15] 1 | [16] 1.01 | [17] 0.93 | [18] 1.01 | [19] 1.02 | [20] 0.99 | [21] 1 | [22] 1.01 | [23] 0.874 | [24] 1.01 | [25] 1.01

C[N+]1(C)C2CCC1CC(OC(=O)C(CO)c1ccccc1)C2 (stereo not given)
inactive: locus YAL040C, strain CLN3, stronger effect = lower value 1.04 and 1.01 | locus YCL061C, strain MRC1 (second series), stronger effect = lower value 1 | locus YDR363W, strain ESC2, stronger effect = lower value 0.993 | locus YER002W, strain NOP16, stronger effect = lower value 1 and 0.996 | [6] 1.02 | [7] 0.972 | [26] 0.976 | [27] 1 | [28] 0.917 | [10] 1 | [29] 0.989 | locus YNL128W, strain TEP1, stronger effect = lower value 1.01 | [18] 1.01 | locus YNL175C, strain NOP13, stronger effect = lower value 1.01 | [30] 0.929 | locus YNL197C, strain WHI3, stronger effect = lower value 1.02 and 1.01 | locus YNL224C, strain SQS1, stronger effect = lower value 1.01 and 0.997 | [20] 1.03 and 1.02 | locus YOR083W, strain WHI5 (second series), stronger effect = lower value 1.02 | [31] 0.968 | [32] 0.957

COC(=O)C(Cc1c[nH]c2ccccc12)NC(=O)c1c(Cl)cccc1Cl (stereo not given)
inactive: [1] 1 | [2] 0.992 | [3] 0.993 | [4] 0.993 | [5] 1.01 | [6] 0.994 | [7] 0.97 | [8] 0.985 | [9] 1 | [10] 0.994 | [11] 0.996 | [12] 1.01 | [13] 0.981 | [14] 1 | [15] 1 | [16] 1 | [17] 0.994 | locus YMR307W, strain GAS1, stronger effect = lower value 0.915 | [18] 0.993 | [19] 1 | [20] 0.99 | [21] 0.999 | [22] 0.937 | [23] 0.988 | [24] 0.999 | [25] 0.963

CC(C)c1cccc(C(C)C)c1OC(=O)NC(=O)c1c(Cl)cccc1Cl
inactive: locus YAR019C, strain CDC15, stronger effect = lower value 0.98 | locus YBL105C, strain PKC1, stronger effect = lower value 0.984 | locus YBR135W, strain CKS1, stronger effect = lower value 0.983 | locus YBR136W, strain MEC1, stronger effect = lower value 0.989 | locus YBR160W, strain CDC28, stronger effect = lower value 0.985 | locus YDL017W, strain CDC7, stronger effect = lower value 0.985 | locus YDL028C, strain MPS1, stronger effect = lower value 0.989 | [3] 0.971 | locus YDL108W, strain KIN28, stronger effect = lower value 0.985 | locus YDL132W, strain cdc53, stronger effect = lower value 0.985 | locus YDL214C, strain PRR2, stronger effect = lower value 0.974 | locus YDR052C, strain DBF4, stronger effect = lower value 0.978 | locus YDR054C, strain cdc34, stronger effect = lower value 0.977 | locus YDR226W, strain ADK1, stronger effect = lower value 0.975 | locus YDR477W, strain SNF1, stronger effect = lower value 0.982 | locus YER123W, strain YCK3, stronger effect = lower value 0.942 | locus YER133W, strain GLC7, stronger effect = lower value 0.983 | locus YFL009W, strain cdc4, stronger effect = lower value 0.99 | locus YFL029C, strain CAK1, stronger effect = lower value 0.979 | locus YFR003C, strain YPI1, stronger effect = lower value 0.982 | locus YFR019W, strain FAB1, stronger effect = lower value 0.969 | locus YFR028C, strain CDC14, stronger effect = lower value 0.988 | locus YGR040W, strain KSS1, stronger effect = lower value 0.979 | locus YGR052W, strain FMP48, stronger effect = lower value 1.01 | locus YGR092W, strain DBF2, stronger effect = lower value 0.992 | [7] 0.966 | [26] 0.911 | locus YHR082C, strain KSP1, stronger effect = lower value 1.04 | locus YHR205W, strain SCH9, stronger effect = lower value 0.945 | locus YIL147C, strain SLN1, stronger effect = lower value 0.988 | [27] 0.956 | locus YJL128C, strain PBS2, stronger effect = lower value 0.928 | locus YJL157C, strain FAR1, stronger effect = lower value 0.957 | locus YJR016C, strain ILV3, stronger effect = lower value 0.985 | locus YJR066W, strain TOR1 (second series), stronger effect = lower value 0.945 | [28] 1.03 | locus YKL048C, strain ELM1, stronger effect = lower value 0.986 | locus YKL067W, strain YNK1, stronger effect = lower value 0.966 | locus YKL101W, strain HSL1, stronger effect = lower value 0.956 | locus YKL193C, strain SDS22, stronger effect = lower value 0.99 | locus YKL203C, strain TOR2, stronger effect = lower value 1.01 | [29] 0.866 | locus YLR133W, strain CKI1, stronger effect = lower value 0.96 | locus YLR403W, strain SFP1, stronger effect = lower value 0.962 | locus YML070W, strain DAK1, stronger effect = lower value 0.972 | locus YMR001C, strain CDC5, stronger effect = lower value 0.986 | locus YMR205C, strain PFK2 (second series), stronger effect = lower value 0.98 | locus YMR277W, strain FCP1, stronger effect = lower value 0.986 | locus YNL006W, strain LST8, stronger effect = lower value 0.982 | locus YNL020C, strain ARK1, stronger effect = lower value 0.957 | locus YNL161W, strain CBK1, stronger effect = lower value 0.976 | [30] 0.979 | locus YNL207W, strain RIO2, stronger effect = lower value 0.98 | locus YNL222W, strain SSU72, stronger effect = lower value 0.987 | locus YNL307C, strain MCK1 (second series), stronger effect = lower value 0.958 | locus YOL078W, strain AVO1, stronger effect = lower value 0.985 | locus YOL136C, strain PFK27, stronger effect = lower value 0.945 | locus YOR061W, strain CKA2, stronger effect = lower value 0.972 | locus YOR119C, strain RIO1, stronger effect = lower value 1.04 | [31] 0.945 | locus YOR329C, strain SCD5, stronger effect = lower value 0.971 | locus YPL031C, strain PHO85, stronger effect = lower value 0.954 | locus YPL153C, strain RAD53, stronger effect = lower value 0.984 | locus YPL204W, strain HRR25, stronger effect = lower value 0.943 | locus YPL209C, strain IPL1, stronger effect = lower value 0.991 | [32] 0.919 | locus YPR025C, strain CCL1, stronger effect = lower value 0.982 | locus YPR106W, strain ISR1, stronger effect = lower value 0.978 | locus YPR111W, strain DBF20, stronger effect = lower value 0.96 | strain NNK1, stronger effect = lower value 0.962 | strain TSCII, stronger effect = lower value 0.978
